Here are results for eight molecules from PubChem BioAssay (NCI).

Common to all, as to experiment: NCI-60 one-dose screen, 48 h (100 = growth as untreated, 0 = no growth, -100 = all killed)
For one test, the system named is NCI-H23 lung. As to conditions: 10 µM unless noted.
The next test concerns HOP-62 NSCLC. As to conditions: 10 µM unless noted.
In the next test the test system is NCI-H460 lung. As to conditions: 10 µM unless noted.
The next test concerns A549/ATCC NSCLC. As to conditions: 10 µM unless noted.
In a further test the test system is K-562 leukemia. As to conditions: 10 µM unless noted.
For a further test, the system named is RXF 393 renal. As to conditions: 10 µM unless noted.
The test system of another test is SF-295 CNS. As to conditions: 10 µM unless noted.
Another test concerns UACC-257 melanoma. As to conditions: 10 µM unless noted.
In another test the test system is U251 CNS. As to conditions: 10 µM unless noted.
In a further test the test system is LOX IMVI melanoma. As to conditions: 10 µM unless noted.
For another test, the system named is SK-MEL-28 melanoma. As to conditions: 10 µM unless noted.
The subject of a further test is SK-MEL-2 melanoma. As to conditions: 10 µM unless noted.
A further test relates to UO-31 renal. As to conditions: 10 µM unless noted.
The next test deals with TK-10 renal. As to conditions: 10 µM unless noted.
The next test concerns A498 renal. As to conditions: 10 µM unless noted.
Another test has as its system OVCAR-4 ovarian. As to conditions: 10 µM unless noted.
The subject of the next test is BT-549 breast. As to conditions: 10 µM.
In another test the test system is HCC-2998 colon. As to conditions: 10 µM unless noted.
A further test concerns HL-60(TB) leukemia. As to conditions: 10 µM unless noted.
The next test has as its system SR leukemia. As to conditions: 10 µM.

About 83,000 compounds went through this panel and 20% of them were active in at least one assay; those are over-represented in the sample as a whole.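 Assay: single dose, 48 h. Readout: percent growth (0 = no net growth; negative = cell death). Active: <10.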 Unmarked numbers belong to inactive results. Calls of active or inactive are those of the source.

Take `CC(C)(C)NCC(O)c1ccccc1Cl` (stereo not drawn): the growth with NCI-H23 lung was 25%; with HOP-62 NSCLC, 29.3%; in the test on NCI-H460 lung it was 6.76% (active); with A549/ATCC NSCLC it was 11.5%; with K-562 leukemia, 17.5%; in the test with RXF 393 renal, -19.8% (active). Moreover, the growth in the test with SF-295 CNS is -3.79% (active); in the test on UACC-257 melanoma, 54.5%; with U251 CNS, 10.2%; with LOX IMVI melanoma, 35.1%; in the test on SK-MEL-28 melanoma, 48.2%; in the test on SK-MEL-2 melanoma it was -20.2% (active). For the same molecule, the growth was 48.1% in the test with UO-31 renal; 17.3% in the test on TK-10 renal; -9.2% (active) in the test on A498 renal; 60.3% with OVCAR-4 ovarian; 35.2% in the test on BT-549 breast; -28.8% (active) in the test with HCC-2998 colon.
In the case of `CC1(C)N=C(N)N=C(N)N1c1ccc(OCCCCNC(=O)Nc2cccc(S(=O)(=O)F)c2)c(Cl)c1`, the growth is 39.8% in the test with NCI-H23 lung; 62.8% in the test on HOP-62 NSCLC; 14.2% in the test on NCI-H460 lung; 15.4% with A549/ATCC NSCLC; 17.7% in the test on K-562 leukemia; 58.2% in the test with RXF 393 renal. Further, the growth in the test with UACC-257 melanoma was 45.4%; with U251 CNS, 15.6%; in the test on LOX IMVI melanoma it was 13.7%; in the test on SK-MEL-28 melanoma it was 60.3%; with SK-MEL-2 melanoma, 81.2%; in the test with UO-31 renal it was 90.1%. Besides, the growth with TK-10 renal was 62%; in the test with A498 renal, 90.3%; in the test with HL-60(TB) leukemia, 29.4%; in the test on SR leukemia, 45.8%; with OVCAR-4 ovarian, 97.1%; in the test with BT-549 breast it was 66.4%. For the same molecule, the growth in the test with HCC-2998 colon is 50.8%.
As to `FC(F)=C(F)c1ccccc1`, the growth is 103% in the test with NCI-H23 lung; 87.4% with HOP-62 NSCLC; 109% in the test with NCI-H460 lung; 108% in the test on A549/ATCC NSCLC; 89.2% with K-562 leukemia; 112% with RXF 393 renal. Further, the growth with SF-295 CNS is 96.5%; with UACC-257 melanoma it was 116%; in the test with U251 CNS it was 103%; in the test on LOX IMVI melanoma, 88.6%; with SK-MEL-28 melanoma, 102%; in the test on SK-MEL-2 melanoma, 98.5%. Moreover, the growth was 83.7% with UO-31 renal; 89.7% in the test with TK-10 renal; 100% in the test on A498 renal; 90.8% in the test with HL-60(TB) leukemia; 80.4% with SR leukemia; 111% in the test with OVCAR-4 ovarian. Besides, the growth was 96% with BT-549 breast and 114% in the test on HCC-2998 colon.
Regarding `Cc1ccc2oc(=O)c3c(c2c1)OC(N)=C(C#N)C3c1ccco1` (stereo not drawn), the growth is 98.3% with NCI-H23 lung; 105% in the test with NCI-H460 lung; 97% in the test on A549/ATCC NSCLC; 98% in the test on SF-295 CNS; 96.6% in the test with UACC-257 melanoma; 109% with U251 CNS. Also, the growth was 96.8% in the test with LOX IMVI melanoma; 113% in the test with SK-MEL-28 melanoma; 112% in the test on SK-MEL-2 melanoma; 77.7% in the test on UO-31 renal; 108% with TK-10 renal; 105% with A498 renal. The growth was 113% in the test on HL-60(TB) leukemia; 107% with SR leukemia; 114% in the test with OVCAR-4 ovarian; 98.8% with BT-549 breast; 109% with HCC-2998 colon.
In the case of `CC(=O)O[C@H]1CC[C@H]2[C@@H]3CC[C@H]4CC=C(C)C[C@]4(C)[C@H]3CC[C@]12C`, the growth is 104% with NCI-H23 lung; 98.9% with HOP-62 NSCLC; 113% in the test on NCI-H460 lung; 107% in the test on A549/ATCC NSCLC; 111% in the test with RXF 393 renal; 103% in the test with SF-295 CNS. Besides, the growth is 111% in the test with UACC-257 melanoma; 110% with U251 CNS; 102% in the test with LOX IMVI melanoma; 112% with SK-MEL-28 melanoma; 110% in the test with SK-MEL-2 melanoma; 92.3% with UO-31 renal. Besides, the growth in the test on TK-10 renal was 108%; in the test on A498 renal, 104%; in the test on HL-60(TB) leukemia, 89.9%; in the test with OVCAR-4 ovarian, 104%; in the test on BT-549 breast, 107%; in the test on HCC-2998 colon, 111%.
`CC(=O)Nc1ccc(C=C2C(=O)NC(=O)NC2=O)cc1`: the growth in the test with NCI-H23 lung was 101%; in the test with HOP-62 NSCLC it was 103%; with A549/ATCC NSCLC, 100%; in the test on K-562 leukemia, 104%; with RXF 393 renal, 118%; in the test on SF-295 CNS it was 104%. Further, the growth with UACC-257 melanoma is 98.4%; in the test with U251 CNS it was 103%; in the test on LOX IMVI melanoma it was 96.8%; in the test on SK-MEL-2 melanoma it was 109%; with UO-31 renal, 84.5%; in the test on TK-10 renal, 107%. Further, the growth in the test on SR leukemia is 95.7%; in the test on OVCAR-4 ovarian, 107%; in the test with BT-549 breast, 112%; in the test on HCC-2998 colon it was 104%.
Take `O=[N+]([O-])c1ccc2cnn(CSP(=S)(c3ccccc3)c3ccccc3)c2c1`: the growth in the test with NCI-H23 lung is 67.4%; with HOP-62 NSCLC, 59.3%; in the test on A549/ATCC NSCLC, 73.3%; with K-562 leukemia it was 19%; in the test on RXF 393 renal, 70.1%; with SF-295 CNS it was 96.3%. Also, the growth in the test on UACC-257 melanoma was 86.3%; with U251 CNS it was 74.1%; with LOX IMVI melanoma, 65%; in the test with SK-MEL-28 melanoma, 74.1%; with SK-MEL-2 melanoma, 98.2%; in the test with UO-31 renal, 58.9%. The growth with TK-10 renal is 127%; in the test with HL-60(TB) leukemia, 35.2%; in the test on SR leukemia, 9.77% (active); in the test with OVCAR-4 ovarian, 73.1%; with BT-549 breast it was 69.7%; with HCC-2998 colon, 89%.
As for `C[C@]12CCC(=O)CC1CC[C@@H]1C2CC[C@@]2(C)C1CC[C@@H]2OC(=O)CC[Se][Se]CCC(=O)O[C@H]1CCC2[C@@H]3CCC4CC(=O)CC[C@]4(C)C3CC[C@@]21C` (stereo partly drawn), the growth in the test with NCI-H23 lung was 102%; in the test with HOP-62 NSCLC, 82.4%; with NCI-H460 lung it was 95.9%; in the test with A549/ATCC NSCLC it was 101%; in the test with RXF 393 renal it was 81.7%; with SF-295 CNS it was 96.7%. Also, the growth in the test on UACC-257 melanoma was 90.6%; in the test on U251 CNS, 81.3%; with LOX IMVI melanoma it was 80.8%; in the test on SK-MEL-2 melanoma, 98.4%; in the test on UO-31 renal, 90.5%; in the test on TK-10 renal it was 77.4%. For the same molecule, the growth is 84.6% in the test on A498 renal; 9.16% (active) with HL-60(TB) leukemia; 83.2% with OVCAR-4 ovarian; 96.8% with BT-549 breast; 108% in the test on HCC-2998 colon.
